Source: PubChem BioAssay (NCATS)
Several values for one entry are separate records, joined by “and”; a condition that tells them apart may be missing. Equal entries are not always repeated. Results filed as inconclusive are left out. A structure can be active in one record and inactive in another. Activity calls are given as the source filed them. Calls come from the whole dose curve; as a rule, active = well fitted curve in the direction sought with a large enough effect; inconclusive = small, poorly fitted or top-dose-only effect, or another doubt; inactive = no such curve, though single readings can be large; an effect the other way counts as inactive or inconclusive.

Tests used:
[1] = biological target: Cytochrome P450 2C9 (Homo sapiens) (UniProt P11712); test: qHTS Assay for Inhibitors and Substrates of Cytochrome P450 2C9 (AID 883); conditions: recombinant CYP2C9, luciferin-H luminescence, 60 min; series mostly up to 11.4 µM; note: nearly all actives have a fitted effect of over 60% in size; note: potency is the fitted concentration of half-maximal effect; for activity change, negative = inhibition: % is set by controls: 0 for no effect and ±100 for the full control effect
In short: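 Luminescent read-out of deoxyluciferin hydroxylation, normalized to 57uM sulphaphenazole (AC100). Reaction: 10nM enzyme, 100uM Luciferin-H (equal to KM), 25mM KPO4, 10 min compound preincubation, then 60 min with NADPH regeneration, both at 37C.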

[2] = biological target: Cytochrome P450 3A4 (Homo sapiens) (UniProt P08684); test: qHTS Assay for Inhibitors and Substrates of Cytochrome P450 3A4 (AID 884); conditions: recombinant CYP3A4, Luciferin-PPXE luminescence; series mostly up to 57.1 µM; note: nearly all actives have a fitted effect of over 50% in size; note: potency is the fitted concentration of half-maximal effect; for activity change, negative = inhibition: % is set by controls: 0 for no effect and ±100 for the full control effect
In short: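 Luminescent readout of luciferin produced by CYP3A4 (20 nM) dealkylation of Luciferin-PPXE, 25 uM (its KM). NADPH-driven reaction ran 60 min at RT after 10 min compound preincubation; data scaled to 57 uM ketoconazole as 100% inhibition.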

[3] = biological target: Cytochrome P450 3A4 (Homo sapiens) (UniProt P08684); test: qHTS Assay for Activators of Cytochrome P450 3A4 (AID 885); conditions: recombinant CYP3A4, Luciferin-PPXE luminescence, 60 min; series mostly up to 57.1 µM; note: nearly all actives have a fitted effect of over 65% in size
In short: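 Using 20nM recombinant human CYP3A4 in potassium phosphate (200mM), substrate Luciferin-PPXE at 25uM, luminescent luciferin detection followed a 60-min RT NADPH reaction; data scaled to 57 uM ketoconazole.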

[4] = biological target: Cytochrome P450 2D6 (Homo sapiens) (UniProt P10635); test: qHTS Assay for Inhibitors and Substrates of Cytochrome P450 2D6 (AID 891); conditions: recombinant CYP2D6, luciferin-ME EGE luminescence; series mostly up to 11.4 µM; note: nearly all actives have a fitted effect of over 60% in size; note: potency is the fitted concentration of half-maximal effect;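 for activity change, negative = inhibition: luciferin methyl ether substrate demethylated by CYP2D6 with NADPH regeneration; % is set by controls: 0 for no effect and ±100 for the full control effect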
In short: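 Luminescent read-out of luciferin formed by 5 nM human CYP2D6 demethylating 30 uM Luciferin-ME EGE (Km level) over 60 min at room temperature after NADPH regeneration addition. Data normalized to full inhibition by 1.43 uM quinidine.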

[5] = biological target: Cytochrome P450 2C19 (Homo sapiens) (UniProt P33261); test: qHTS Assay for Inhibitors and Substrates of Cytochrome P450 2C19 (AID 899); conditions: recombinant CYP2C19, luciferin-H EGE luminescence; series mostly up to 11.4 µM; note: nearly all actives have a fitted effect of over 60% in size; note: potency is the fitted concentration of half-maximal effect
In short: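 Luminescence readout of luciferin formed from 10uM Luciferin-H EGE (KM level) by 5 nM CYP2C19 in 50mM KPO4. 60 min NADPH-driven reaction at 37C after 10 min compound preincubation; data scaled to 57uM ketoconazole inhibition.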

Chain of Cytochrome P450 2C9 (Homo sapiens) (P11712 whole entry, looked up): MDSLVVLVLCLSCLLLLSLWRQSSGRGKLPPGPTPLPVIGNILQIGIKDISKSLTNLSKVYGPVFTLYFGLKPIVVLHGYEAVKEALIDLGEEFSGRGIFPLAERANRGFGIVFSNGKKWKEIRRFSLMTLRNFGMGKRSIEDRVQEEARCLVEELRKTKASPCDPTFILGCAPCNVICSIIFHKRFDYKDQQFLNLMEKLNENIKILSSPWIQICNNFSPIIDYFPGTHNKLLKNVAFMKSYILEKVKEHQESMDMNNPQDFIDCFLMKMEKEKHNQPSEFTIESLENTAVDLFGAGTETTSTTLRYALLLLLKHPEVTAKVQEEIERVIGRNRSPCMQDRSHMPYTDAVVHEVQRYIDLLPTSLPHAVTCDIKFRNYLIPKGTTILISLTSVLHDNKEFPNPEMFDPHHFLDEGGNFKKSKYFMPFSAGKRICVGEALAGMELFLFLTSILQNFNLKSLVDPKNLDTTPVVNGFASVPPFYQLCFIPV
Chain of Cytochrome P450 2C19 (Homo sapiens) (P33261 whole entry, looked up): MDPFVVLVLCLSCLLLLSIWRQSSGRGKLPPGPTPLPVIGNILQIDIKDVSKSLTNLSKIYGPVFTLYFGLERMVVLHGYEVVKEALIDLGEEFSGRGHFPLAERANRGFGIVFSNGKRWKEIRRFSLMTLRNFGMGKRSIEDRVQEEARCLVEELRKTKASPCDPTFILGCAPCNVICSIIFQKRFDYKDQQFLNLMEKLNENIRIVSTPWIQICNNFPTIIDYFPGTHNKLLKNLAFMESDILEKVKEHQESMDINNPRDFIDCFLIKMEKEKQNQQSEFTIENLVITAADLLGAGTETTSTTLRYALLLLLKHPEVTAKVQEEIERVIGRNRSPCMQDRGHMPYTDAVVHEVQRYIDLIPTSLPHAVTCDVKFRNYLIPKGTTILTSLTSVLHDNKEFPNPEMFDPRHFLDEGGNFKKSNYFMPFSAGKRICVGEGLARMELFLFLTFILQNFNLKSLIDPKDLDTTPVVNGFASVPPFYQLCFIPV
Chain of Cytochrome P450 2D6 (Homo sapiens) (P10635 whole entry, looked up): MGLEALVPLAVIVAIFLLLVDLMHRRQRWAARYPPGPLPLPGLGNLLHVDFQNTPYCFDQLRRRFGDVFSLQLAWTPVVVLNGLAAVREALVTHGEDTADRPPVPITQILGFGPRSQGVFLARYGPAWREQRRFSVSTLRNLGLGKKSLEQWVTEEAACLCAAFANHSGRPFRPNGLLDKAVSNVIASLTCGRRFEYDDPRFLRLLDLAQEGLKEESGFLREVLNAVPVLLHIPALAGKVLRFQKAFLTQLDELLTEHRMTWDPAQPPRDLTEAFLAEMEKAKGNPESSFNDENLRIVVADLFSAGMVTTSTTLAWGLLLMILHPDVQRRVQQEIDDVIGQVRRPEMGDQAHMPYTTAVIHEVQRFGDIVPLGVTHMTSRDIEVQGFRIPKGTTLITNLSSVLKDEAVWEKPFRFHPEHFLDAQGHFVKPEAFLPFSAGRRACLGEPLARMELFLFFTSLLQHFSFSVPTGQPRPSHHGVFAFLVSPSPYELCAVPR
Chain of Cytochrome P450 3A4 (Homo sapiens) (P08684 whole entry, looked up): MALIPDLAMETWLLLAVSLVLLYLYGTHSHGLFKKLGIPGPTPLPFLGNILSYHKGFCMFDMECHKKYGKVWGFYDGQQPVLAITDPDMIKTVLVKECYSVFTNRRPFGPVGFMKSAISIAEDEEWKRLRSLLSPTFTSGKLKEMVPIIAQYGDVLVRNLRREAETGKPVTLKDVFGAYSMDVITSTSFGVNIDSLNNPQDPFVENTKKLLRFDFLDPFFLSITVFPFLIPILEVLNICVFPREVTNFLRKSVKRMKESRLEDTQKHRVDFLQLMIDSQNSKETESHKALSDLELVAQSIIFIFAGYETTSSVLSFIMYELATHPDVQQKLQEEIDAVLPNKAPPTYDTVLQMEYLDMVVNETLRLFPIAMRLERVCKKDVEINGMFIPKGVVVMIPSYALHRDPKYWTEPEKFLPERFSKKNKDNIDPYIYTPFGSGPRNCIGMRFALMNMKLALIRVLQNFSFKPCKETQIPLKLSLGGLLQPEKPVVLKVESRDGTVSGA

SMILES | Potency [1] | Potency [2] | activity change, positive = activation [3] | Potency [4] | Potency [5] | activity change, negative = inhibition [2]
CCCCCCC(=O)Cc1cc(OC)c(OC)cc1/C=C(/C(C)=O)C(=O)OC | inactive | 3.98 µM (active) | -68.2% [at 11.4 µM] (inactive) | inactive | 2 µM (active) | 
COc1ccc(/C=C/N(CCc2ccc(OC)c(OC)c2)C(=O)c2ccccn2)cc1 | inactive | 3.98 µM (active) | -97.7% [at 11.4 µM] (inactive) | inactive | inactive | 
CC(C)(C)c1ccc(OC2C=CC(C#Cc3ccccc3)OC2CO)cc1 (stereo not drawn) | inactive | 3.16 µM (active) | -73.2% [at 11.4 µM] (inactive) | inactive | inactive | 
C=CCOC(=O)C(C(C)=O)C(NC(=O)OC)c1ccccc1 (stereo not drawn) | inactive | 3.98 µM (active) | -86.9% [at 11.4 µM] (inactive) | inactive | 0.631 µM (active) | 
COC(=O)C1=C(C)N(Cc2ccccc2)C2=C3C(=O)CCCC3[C@@](O)(C(=O)OC)C(=O)N2C1c1ccccc1 (stereo partly drawn) | inactive |  | -36% [at 11.4 µM] (inactive) | inactive | inactive | -20% [at 11.4 µM] (inactive)
COC(=O)N(/C=C/c1ccc(OC)cc1)CCc1ccc(OC)c(OC)c1 | 3.16 µM (active) | 3.98 µM (active) | -93.3% [at 11.4 µM] (inactive) | inactive | 3.98 µM (active) | 
CCCCC#CC1C=CC(Oc2ccc(OC)cc2)C(CO)O1 (stereo not drawn) | inactive | 3.16 µM (active) | -94.2% [at 11.4 µM] (inactive) | inactive | 2 µM (active) | 
CCCCCCC1Cc2cc(OC)c(OC)cc2C(C(C(=O)OCC)C(=O)OCC)O1 (stereo not drawn) | inactive | 3.16 µM (active) and 1.58 µM (active) | -66.2% [at 11.4 µM] (inactive) and -65.3% [at 11.4 µM] (inactive) | inactive | inactive and 3.16 µM (active) | 
OCC1OC(/C=C\c2ccccc2)C=CC1Oc1ccc2c(c1)OCO2 (stereo not drawn) | inactive | 0.398 µM (active) | -105% [at 11.4 µM] (inactive) | 3.98 µM (active) | 0.251 µM (active) | 
CC(=O)OCC1OC(C#CCCc2ccccc2)C=CC1OC(C)=O (stereo not drawn) | inactive | 3.16 µM (active) | -61.8% [at 11.4 µM] (inactive) | inactive | inactive | 
CCOC(=O)OCC1OC(C#Cc2ccc(F)cc2F)C=CC1OC(=O)OCC (stereo not drawn) | inactive | 3.16 µM (active) | -75.6% [at 11.4 µM] (inactive) | inactive | inactive | 
COC(=O)C1=C(C)N(Cc2ccccc2)[C@]23O[C@](C(=O)OC)(C(=O)N2C1c1ccccc1)C(c1ccccc1)C3C(=O)c1ccccc1 (stereo partly drawn) | inactive |  | -32.3% [at 11.4 µM] (inactive) | inactive | inactive | -26.7% [at 11.4 µM] (inactive)
COC(=O)C1=C(C)N(Cc2ccccc2)C2=C(C(=O)c3ccccc3)C(c3ccccc3)[C@@](O)(C(=O)OC)C(=O)N2C1c1ccccc1 (stereo partly drawn) | inactive |  | -54.4% [at 11.4 µM] (inactive) | inactive | inactive | -22.8% [at 11.4 µM] (inactive)
COc1ccc(OCC2CN3C(CCC(C)C3c3ccc(Br)cc3)C(=O)O2)cc1 (stereo not drawn) | inactive | 3.98 µM (active) | -46.6% [at 11.4 µM] (inactive) and -70% [at 11.4 µM] (inactive) | inactive | inactive | 
CCCCCCCC#Cc1ccccc1/C=N/S(=O)c1ccc(C)cc1 (stereo not drawn) | inactive | 3.98 µM (active) | -65.3% [at 11.4 µM] (inactive) | inactive | inactive | 
CC(=O)OCC1OC(C#CCCCc2ccccc2)C=CC1OC(C)=O (stereo not drawn) | inactive | 3.98 µM (active) | -71.4% [at 11.4 µM] (inactive) and -59.5% [at 11.4 µM] (inactive) | 3.98 µM (active) and 3.16 µM (active) | inactive | 
COc1ccc(/C=C/NC(=O)c2ccc(OC)cc2)cc1 | inactive | 3.16 µM (active) | -68.6% [at 11.4 µM] (inactive) | inactive | inactive | 
C=COCC1CN2C(CCC(C)C2c2ccc(Br)cc2)C(=O)O1 (stereo not drawn) | inactive | 3.16 µM (active) and 794 nM (active) | -65.3% [at 11.4 µM] (inactive) and -87.4% [at 11.4 µM] (inactive) | inactive | 316 nM (active) and 79.4 nM (active) | 
COC(=O)C1=C2N(Cc3ccccc3)C(C)=C(C(=O)OC)C(c3ccccc3)N2C(=O)[C@](O)(C(=O)OC)C1 (stereo partly drawn) | inactive |  | -51.3% [at 11.4 µM] (inactive) | inactive | inactive | -26.5% [at 11.4 µM] (inactive)
CCCCCCC#CC1C=CC(OC(=O)OCC)C(COC(=O)OCC)O1 (stereo not drawn) | inactive | 3.98 µM (active) | -78% [at 11.4 µM] (inactive) | inactive | 2 µM (active) | 

SMILES | Potency [1] | Potency [2] | activity change, positive = activation [3] | Potency [4] | Potency [5] | activity change, negative = inhibition [2]
C#CCC(C(=O)OC)(C(=O)OC)C(C[N+](=O)[O-])c1ccccc1 (stereo not drawn) | inactive | 3.16 µM (active) | -77% [at 11.4 µM] (inactive) | inactive | inactive | 
CC#CC(C)C(OCOC)C(CC(C)Cc1cc(Br)cc(OCc2ccccc2)c1OC)OC (stereo not drawn) | inactive | 3.16 µM (active) | -76.2% [at 11.4 µM] (inactive) | inactive | inactive | 
COC(=O)C1=C(C)N(Cc2ccccc2)C2=C3C(=O)N(C)C(=O)C3[C@@](O)(C(=O)OC)C(=O)N2C1c1ccccc1 (stereo partly drawn) | inactive |  | -32.3% [at 11.4 µM] (inactive) | inactive | inactive | -21.3% [at 11.4 µM] (inactive)
Cc1cc(C)cc(C#CC2C=CC(Oc3ccc(C4CCCC4)cc3)C(CO)O2)c1 (stereo not drawn) | inactive | 3.98 µM (active) | -81.6% [at 11.4 µM] (inactive) | inactive | inactive | 
COc1ccc(OC2C(O)COC2/C=C/C#Cc2ccc(F)cc2F)cc1 (stereo not drawn) | 2.51 µM (active) | 3.98 µM (active) and 3.16 µM (active) | -91.9% [at 11.4 µM] (inactive) and -66.3% [at 11.4 µM] (inactive) | inactive | inactive | 
CCOC(=O)OCC1OC(c2cc(C)cc(C)c2)C=CC1OC(=O)OCC (stereo not drawn) | inactive | 3.98 µM (active) | -69.3% [at 11.4 µM] (inactive) | inactive | inactive | 
CC(=O)OCC1OC(C#Cc2ccccc2Cl)C=CC1OC(C)=O (stereo not drawn) | inactive | 3.98 µM (active) | -76.5% [at 11.4 µM] (inactive) | inactive | 3.16 µM (active) | 
COC(=O)C1=C(C)N(Cc2ccccc2)C2=C3C(=O)OCCC3[C@@](O)(C(=O)OC)C(=O)N2C1c1ccccc1 (stereo partly drawn) | inactive | 3.98 µM (active) | -61.3% [at 11.4 µM] (inactive) | inactive | inactive | 
COC(=O)C1=C(C)N(Cc2ccccc2)[C@]23O[C@](C(=O)OC)(C(=O)N2C1c1ccccc1)C1CCOC(=O)C13 (stereo partly drawn) | inactive | 2.51 µM (active) | -70.4% [at 11.4 µM] (inactive) | inactive | inactive | 
COC(=O)NC(CC(C)=O)c1ccc2c(c1)OCO2 (stereo not drawn) | inactive | 3.98 µM (active) | -67.3% [at 11.4 µM] (inactive) | inactive | inactive | 
CN(C)c1cccc(OC2C=CC(C#Cc3ccccc3)OC2CO)c1 (stereo not drawn) | inactive | 3.98 µM (active) | -83.1% [at 11.4 µM] (inactive) | inactive | 3.98 µM (active) | 
CC1CCC2C(=O)OC(COc3ccc(C(C)(C)C)cc3)CN2C1c1ccc(Br)cc1 (stereo not drawn) | inactive |  | -42.1% [at 11.4 µM] (inactive) and -33.2% [at 11.4 µM] (inactive) | inactive | 251 nM (active) and inactive | -22.1% [at 11.4 µM] (inactive) and -29.8% [at 11.4 µM] (inactive) and -21% [at 11.4 µM] (inactive)
COC(=O)C1=C(C)N(Cc2ccccc2)[C@]23O[C@](C(=O)OC)(C(=O)N2C1c1ccccc1)C1CCCC(=O)C13 (stereo partly drawn) | inactive |  | -50.6% [at 11.4 µM] (inactive) | inactive | inactive | -22.3% [at 11.4 µM] (inactive)
C=CCOC(=O)C(C(C)=O)C(NC(=O)OC)c1cccc(C)c1 (stereo not drawn) | inactive | 2.51 µM (active) | -86.6% [at 11.4 µM] (inactive) | inactive | 0.794 µM (active) | 
C=CCOC(=O)C(C(C)=O)C(NC(=O)OC)c1ccc(F)cc1 (stereo not drawn) | inactive | 3.16 µM (active) | -78% [at 11.4 µM] (inactive) | inactive | 0.398 µM (active) | 
COc1ccc(OCC2Cc3c(-c4ccccc4)nc4c(c3CO2)CN(CCOc2ccccc2)CC4)cc1 (stereo not drawn) | inactive | 3.98 µM (active) | -83.6% [at 11.4 µM] (inactive) | inactive | inactive | 
CC1CCC2C(=O)N3C(CCC(C)[C@@H]3c3cccc(N4CCOCC4)c3)C(=O)N2C1c1cccc(N2CCOCC2)c1 (stereo partly drawn) | inactive | 3.98 µM (active) | -62.4% [at 11.4 µM] (inactive) | inactive | inactive | 
COC(=O)NC(c1cccc(C)c1)[C@]1(C(C)=O)CCOC1=O (stereo partly drawn) | 3.16 µM (active) | 0.0316 µM (active) | -88.5% [at 11.4 µM] (inactive) | inactive | 0.0398 µM (active) | 
Cc1ccc(S(=O)(=O)N[C@@H](CCc2ccccc2)CC(=O)C(C)(C)C)cc1 | 3.98 µM (active) | 1.58 µM (active) | -96.1% [at 11.4 µM] (inactive) |  | 1.58 µM (active) | 
CCCCc1nc2c(c3c1CC(C)OC3)CN(CCC(C)C)CC2 (stereo not drawn) | inactive | 3.98 µM (active) | -60.1% [at 11.4 µM] (inactive) |  | inactive | 
